# Compound activity: PubChem BioAssay, National Center for Advancing Translational Sciences (NCATS)
# Most compounds without a hit are left out; they make up all but 0.92% or so of the library.
# TbPYK inhibitor: blocks Trypanosoma brucei pyruvate kinase; actives 0.12% (n = 410,000); TbPYK enzyme, Kinase-Glo Plus ATP luminescence, 45 min; Potency, µM (highest dose often 76.8 µM), inactives show at the top dose activity, negative = inhibition, usual class: inhibitors; further: on the % scale 0 is the no-effect control and ±100 the full control effect; nearly all actives have a fitted effect of over 50% in size
#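 Assay buffer: 50 mM TEA pH 7.2, 100 mM KCl, 10 mM MgCl2, 0.05% BSA, 0.01% Tween-20. Pyruvate kinase from T. brucei plus substrate met compound, then ADP (130 uM final). Luminescence was read post 45 min RT.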
# RE007 growth inh: less growth of the S. pombe RE007 Vpr strain | S. pombe RE007 Vpr strain, BacTiter-Glo ATP luminescence, 24 h | actives 0.21% (n = 360,000) | AID 651644 | Potency, µM (top dose mostly 92.2 µM), for the others: at the top dose activity change, negative = less growth, hits mostly inhibitors; active means well fitted falling curve with a large enough effect; inconclusive means small, poorly fitted or top-dose-only effect; inactive means no such curve, though single readings can be large or run the other way; further: on the % scale 0 is the no-effect control and ±100 the full control effect; nearly all actives have a fitted effect of over 50% in size
#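 Fission yeast strain RE007, carrying one chromosomally integrated HIV-1 vpr copy, was seeded at OD 0.01 in PMG+AL medium with 23 nL pinned compound. After 24 h at 30 °C and 99% humidity, viability was read by BacTiter-Glo luminescence.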
# AMA1-RON2 inh: AMA1-RON2 (P. falciparum) interaction inhibition; Potency, µM (top dose mostly 58.2 µM), inactives show top-dose activity change, negative = inhibition, most hits filed as inhibitors; AlphaScreen AMA1-biotinylated RON2 peptide binding; AID 720542; actives 0.2% (n = 360,000);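 further: 0% = vehicle wells and -100% = peptide control; nearly all actives have a fitted effect of over 45% in size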
#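 AMA1 (3D7) with his tag at 25 nM final met compounds first, then biotinylated RON2 peptide at 25 nM; detection used donor plus acceptor beads, 10 µg/mL apiece, read by AlphaScreen after 30 min at room temperature.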
# LmPK inh: LmPK (Leishmania mexicana) enzyme inhibition. actives 0.37% (n = 290,000). Potency, µM (doses to about 57.5 µM), inactives show top-dose activity change, negative = inhibition, usual class: inhibitors. purified LmPK, Kinase-Glo ATP luminescence, 1 h. AID 1721; further: on the % scale 0 is the no-effect control and ±100 the full control effect
# Target sequence (Q27686 whole entry, looked up): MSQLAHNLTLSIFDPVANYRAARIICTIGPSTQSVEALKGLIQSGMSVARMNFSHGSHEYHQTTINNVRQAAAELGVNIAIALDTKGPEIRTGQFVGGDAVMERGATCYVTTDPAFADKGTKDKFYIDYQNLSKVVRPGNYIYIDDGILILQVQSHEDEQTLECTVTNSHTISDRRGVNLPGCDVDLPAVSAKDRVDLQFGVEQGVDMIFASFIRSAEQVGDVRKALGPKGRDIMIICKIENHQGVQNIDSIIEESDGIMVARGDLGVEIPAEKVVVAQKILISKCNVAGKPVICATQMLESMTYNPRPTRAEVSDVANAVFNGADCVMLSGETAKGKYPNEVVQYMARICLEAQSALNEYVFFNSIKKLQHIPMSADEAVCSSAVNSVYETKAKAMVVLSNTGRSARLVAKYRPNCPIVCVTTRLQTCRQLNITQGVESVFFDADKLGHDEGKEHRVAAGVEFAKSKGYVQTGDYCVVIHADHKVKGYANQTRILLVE
#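 Kinase-Glo luminescence read after 1 h RT reaction of 0.1 nM LmPK with 0.5 mM PEP and 0.1 mM ADP. Activity scaled between uninhibited and enzyme-free controls.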
# NS1 function inh: inhibitors of influenza NS1 protein function. AID 2326. actives 0.4% (n = 270,000). Potency, µM (top dose mostly 46.1 µM), for inactives: top-dose activity, positive = more growth; calls by dose curve; further: actives are rising curves; nearly all actives have a fitted effect of over 50% in size
#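 Compounds were scored for reversing the slow growth caused by influenza A NS1 in S. cerevisiae, measured by optical density at 600 nm. Assay medium contained 2% galactose at pH 6.0; NS1-free yeast of the same strain were the positive control.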
# * hit, by the source's call; ? = inconclusive; nt = no result shown; [ ] = dose if it differs, or a comment. Unless noted, the call rests on the fitted dose curve; in most records, active means well fitted curve in the direction sought with a large enough effect; inconclusive means small, poorly fitted or top-dose-only effect, or another doubt; inactive means no such curve, though single readings can be large; an effect the other way counts as inactive or inconclusive. Potency means the concentration at half of the fitted maximal effect.
SMILES,TbPYK inhibitor,RE007 growth inh,AMA1-RON2 inh,LmPK inh,NS1 function inh
COc1ccc(C(=O)Oc2cccnc2)cc1,1%,-12%,-2%,9%,-12%
COc1ccc(OC)c(C2Nc3c(C)cc(C)cc3-c3cc(C)nn32)c1 (stereo unspecified),0%,nt,nt,nt,nt
COc1ccc(OC)c(NC(=O)COC(=O)c2ccc(S(=O)(=O)N3CCCCC3)cc2)c1,-10%,-15%,-5%,nt,nt
CC#C[C@]1(O)CC[C@H]2C3CCC4=CC(=O)CCC4=C3[C@@H](c3ccc(N(C)C)cc3)C[C@@]21C (stereo partly specified),nt,nt,nt,nt,-39%
N#C/C(=N\Nc1ccc(Cl)cc1)C(=O)c1ccccc1,-1%,-11%,-7%,0%,-161%
CN(C)CC(C(=O)c1ccccc1)c1ccccc1 (stereo unspecified),-6%,40µM*,-14%,0%,-40%
CCOc1cc(CNc2ccc(N3CCN(C(C)=O)CC3)cc2)cc(Br)c1OC,-14%,-15%,?,4%,-8%
Cc1ccccc1Cn1c(=O)n(Cc2ccc(Cl)cc2)c(=O)c2cccnc21,1%,nt,nt,nt,nt
Fc1ccccc1Nc1nc2ccccc2o1,?,?,20%,16µM*,-31%
Cc1ccccc1-c1cc2nc(NCc3ccc(N(C)C)cc3)n(C)c(=O)c2s1,-3%,12%,18µM*,nt,nt
COCn1c(-c2ccc(OC)cc2)nc2ccccc21,-9%,-4%,1%,22µM*,-21%
COc1cccc(C(=O)Nc2ccccc2)c1,-12%,-17%,-14%,?,-145%
Cc1ccc(Cl)cc1NC1=C/C(=N\S(=O)(=O)c2cccs2)c2ccccc2C1=O,-9%,-18%,4.5µM*,?,-51%
COc1ccc(-c2cnnn2-c2ccc(NC(=O)c3c(F)cccc3F)cc2)cc1,1%,nt,nt,nt,nt
O=C1c2ccccc2C(=O)C1c1ccc2ccccc2n1,1%,-13%,2%,14µM*,-12%[9.22 µM]
Cc1ccc(/C=[N+](\[O-])c2ccc(N(C)C)cc2)c2nsnc12,-20%,4µM*,25µM*,-2%,nt
Cc1ccc(-c2n[nH]c(=S)n2Cc2ccccc2)cc1,?,-5%,43%,13µM*,-3%
NNC(=O)Cc1cccnc1,nt,nt,nt,nt,11%
N/C(=N\OC(=O)/C=C/c1ccccc1)c1ccc(Cl)cc1,-4%,-8%,10%,-3%,-4%
COc1ccc(OC)c(CNc2ncc(-c3cccc([N+](=O)[O-])c3)n2C)c1,19%,-2%,14µM*,-3%,12%
CC(=O)N1N=C(c2ccccc2)OC1c1ccc([N+](=O)[O-])s1 (stereo unspecified),2%,35µM*,8%,0%,nt
COC(=O)C1CCN(C2=C(NS(=O)(=O)c3ccc(Cl)cc3)C(=O)c3ccccc3C2=O)CC1,-3%,-12%,20µM*,-24%,2%
Cc1ccc(C(=O)n2ncn(C)c2=S)cc1,?,11%,0%,-5%,0%
Cc1ccc(N2C(=O)C3C4C=CC(CNC(=S)Nc5ccc(Cl)cc5)(O4)C3C2=O)cc1 (stereo unspecified),-19%,22µM*,-10%,3%,-43%
CN(C)c1ccc(/C=C/C=C2/SC(=S)N(c3ccccc3)C2=O)cc1,?,-19%,2.5µM*,13µM*,nt
SMILES,TbPYK inhibitor,RE007 growth inh,AMA1-RON2 inh,LmPK inh,NS1 function inh
CCO/N=C(\N)c1[nH]ncc1Br,4%,13%,4%,3%,0%
Cc1c(C2(O)CCCCC2)[nH]c2ccc(C(F)(F)F)cc12,4%,40µM*,-9%,nt,nt
CCCCn1c(CCn2nc(C)c(Br)c2C)n[nH]c1=S,?,14%,34%,18µM*,2%
COc1ccc(OC)c(N=c2ssnc2Cl)c1,28µM*,?,-3%,-22%,-107%
Cc1ccc(S(=O)(=O)N2CCc3nc(-c4ccccc4)c4c(c3C2)CO[C@@H](C)C4)cc1,nt,nt,nt,-5%[11.5 µM],nt
COc1ccc(N2Cc3ccccc3C2=O)cc1,-26%,?,17%,14µM*,-14%
CCOC(=O)COc1ccccc1/C=C\[N+](=O)[O-],?,32µM*,-13%,2%,-64%
COc1cc(NS(=O)(=O)c2ccc(-c3cc(C)no3)cc2)cc(OC)c1,-2%,nt,nt,nt,nt
CO/N=C(\C(=O)N[C@@H]1C(=O)N2C(C(=O)[O-])=C(C[n+]3cccc4c3CCCC4)CS[C@H]12)c1csc(N)n1,-14%,nt,nt,nt,nt
CCC1C/C(=C\c2cc(OC)c(OC)cc2OC)C(=O)/C(=C/c2cc(OC)c(OC)cc2OC)C1 (stereo unspecified),-5%,9%,22µM*,0%,22%
O=C(O)CN1CCN(CC(=O)O)CC(=O)[O][Hg][O]C(=O)C1,nt,nt,nt,nt,-61%
N/C(=N\OC(=O)/C=C/c1ccccc1)c1ccccc1,-5%,-10%,0%,14µM*,-184%
Clc1ccccc1CN1CCN(/N=C/C=C\c2ccco2)CC1,-8%,-11%,10µM*,4%,4%
COc1ccccc1N(C)c1cc2c(c3c1ccn3C)C1CCC2C1 (stereo unspecified),-2%,-8%,13µM*,nt,nt
Cc1ccc(NC(=O)Cn2c(=O)nc(-c3ccccc3F)c3cc(Cl)ccc32)c(Br)c1,-1%,nt,nt,nt,nt
Cc1c(NC(=O)c2ccc(-c3ccc(F)cc3)o2)cccc1-c1nc2ncccc2o1,0%,nt,nt,nt,nt
Cc1ccc(NC2=C/C(=N\S(=O)(=O)c3cccs3)c3ccccc3C2=O)c(C)c1,-12%,-15%,4.5µM*,-27%,3%
Cc1ccc(S(=O)(=O)N(C)/N=C/C=C/c2ccccc2)cc1,-8%,-10%,-8%[2.32 µM],9%,1%
O=C(O)c1ccc2nc(-c3ccco3)c(-c3ccco3)nc2c1,?,-11%,-17%,-24%,9%
Cc1ccc(C(=O)n2c(=S)nc3ccccn32)cc1,nt,nt,nt,14µM*,-3%
CCN1c2ccccc2N(C)C1(C)c1ccccc1 (stereo unspecified),?,?,32µM*,?,22%
Cc1cccc(NC(=O)c2ccc3c(Cl)c4c(nc3c2)CCCC4)n1,-2%,13%,6%,-5%,nt
COC(=O)c1sccc1NC(=O)Nc1ccccc1F,?,-22%,13%,14µM*,-6%
CCc1ccc(NC(=O)C(C)OC(=O)c2ccc(NS(=O)(=O)c3ccc(C)c([N+](=O)[O-])c3)cc2)cc1 (stereo unspecified),2%,10%,-29%,0%,-35%
Cc1cccc(C)c1NC(=O)c1nc(SC(C)C)ncc1Cl,-1%,nt,nt,nt,nt
COC(=O)c1nn(-c2ccc3c(c2)CCN3C(C)=O)cc1O,18µM*,-7%,6%,10µM*,3%
